# Source: PubChem BioAssay
# Mcl-1 Bim block – inhibitors of Bim peptide binding to Mcl-1, primary screen, biochemical, bead-based flow cytometry, multiplex; inhibition, % at 10 µM; 190,000 compounds, 0.1% hits; AID 1009, 2008; Bim peptide-Mcl-1 binding; in the data active = inhibition above about 40%;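 note: 0% = no compound tracer wells and 100% = peptide blocker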
# 14-3-3 Bad inh – inhibitors of 14-3-3 zeta/Bad binding, primary screen, biochemical, TR-FRET, bovine 14-3-3 zeta; 220,000 compounds, 0.71% hits; AID 781, 2007; TR-FRET 14-3-3zeta/Dy647-pBad peptide displacement, 1 h; inhibition, % at 21.7 µM; 14-3-3 protein zeta/delta (Bos taurus), P63103;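 active = inhibition above about 70%, limit read from the data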;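 note: 0% = full 14-3-3 plus peptide FRET controls and 100% = background without 14-3-3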
# Mcl1-Noxa inh – Mcl-1/Noxa binding inhibitors, primary screen, biochemical, TR-FRET, 1536-well; Induced myeloid leukemia cell differentiation protein Mcl-1 (Homo sapiens), Q07820; 220,000 compounds, 1.5% hits; inhibition, % at 21.7 µM; TR-FRET Mcl-1/Noxa peptide binding, 2 h;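 active = compounds that cut the protein-peptide binding signal by more than 50% relative to plate controls in a single-dose test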;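 note: His-tagged Mcl-1 with rhodamine Noxa BH3 peptide and terbium anti-His antibody; 0% = Mcl-1 plus Noxa peptide wells and 100% = peptide-only wells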
# Hck-Nef inh – inhibitors of Nef-activated human Hck kinase, primary screen, biochemical, Z-Lyte FRET, 384-well, Hck-YEEI; Recombinant Hck-YEEI plus Nef, Z-Lyte FRET kinase assay; inhibition, % at 20 µM; 220,000 compounds, 0.68% hits; Tyrosine-protein kinase HCK (Homo sapiens), P08631;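 active = Hck-Nef kinase inhibition above about 50%, limit read from the data; inactive = inhibition below that limit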;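 note: 0% = DMSO with Hck plus Nef and 100% = Hck alone without Nef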
# Target sequence (P08631 whole entry, looked up): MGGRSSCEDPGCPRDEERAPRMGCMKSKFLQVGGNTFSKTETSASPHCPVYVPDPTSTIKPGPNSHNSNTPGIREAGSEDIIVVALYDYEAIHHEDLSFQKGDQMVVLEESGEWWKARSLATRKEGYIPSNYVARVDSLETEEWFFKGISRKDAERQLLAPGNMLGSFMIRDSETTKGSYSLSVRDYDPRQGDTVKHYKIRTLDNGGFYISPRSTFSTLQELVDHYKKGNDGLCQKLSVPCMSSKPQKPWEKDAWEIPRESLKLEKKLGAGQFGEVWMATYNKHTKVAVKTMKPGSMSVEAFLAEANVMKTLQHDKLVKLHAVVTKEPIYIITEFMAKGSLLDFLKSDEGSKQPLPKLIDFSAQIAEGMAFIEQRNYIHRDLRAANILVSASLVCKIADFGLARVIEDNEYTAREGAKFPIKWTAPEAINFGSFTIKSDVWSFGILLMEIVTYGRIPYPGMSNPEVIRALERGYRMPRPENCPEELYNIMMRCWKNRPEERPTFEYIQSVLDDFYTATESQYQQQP
# Mcl1 Bid PPI – Mcl-1/Bid binding inhibitors, primary screen, biochemical, TR-FRET, 1536-well; TR-FRET Mcl-1/Bid-Dy647 peptide binding; inhibition, % at 21.7 µM; 220,000 compounds, 0.97% hits; AID 1021, 2008;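 active = compounds that cut the binding signal by more than half at the single screening dose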;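 note: His-tagged Mcl-1 with europium anti-His antibody binding Bid BH3 peptide; 0% = Mcl-1 plus peptide wells and 100% = peptide-only wells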
# Pf gametocyte – late stage P. falciparum gametocyte viability inhibitors, primary screen, ATP luminescence, HTS. P. falciparum stage V gametocytes, 24 h. inhibition, % at 10.9 µM. 150,000 compounds, 0.065% hits. AID 743093, 2013;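 active = inhibition above the mean plus 3 SD of compounds within the control limits, set per campaign, cut at about 38% in these data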;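 note: 0% = DMSO wells and 100% = medium only without gametocytes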
# * marks the source's active call; other numbers are inactive results; nt = no result shown; [ ] = dose if it differs, or a comment. This is a sample that favours compounds with a hit; in the whole collection about 2.9% have one here.
SMILES,Mcl-1 Bim block,14-3-3 Bad inh,Mcl1-Noxa inh,Hck-Nef inh,Mcl1 Bid PPI,Pf gametocyte
Cc1cc(C)n(CCCNCC(O)c2ccccc2)n1 (centres undefined),2.0,84.7*,28.1,1.0,38.5,nt
O=C(CSc1ccc(-c2ccco2)nn1)c1ccccc1,-7.0,-9.1,59.1*,2.0,-15.2,3.5
COCCN1CCn2c(nc3cc(NC(=O)Cn4nc(C)c5ccccc5c4=O)ccc32)C1,nt,26.1,66.4*,3.8,-12.0,-11.0
CCSC1=NC2(CCCCC2)Nc2sc3c(c21)CCCC3,3.0,15.6,19.6,2.5,74.4*,nt
C=CCn1c(SCc2ccc([N+](=O)[O-])cc2)nnc1C(C)NC(=O)c1ccccc1 (centres undefined),0.0,-7.2,14.7,0.5,93.6*,nt
COc1ccc(Cn2nnnc2C(CC(C)C)N2CCC(C(N)=O)CC2)cc1 (centres undefined),-4.0,-1.7,3.2,20.1,-5.8,nt
CC1CCN(Cc2c(O)ccc3c(=O)c(-c4nc5ccccc5s4)c(N)oc23)CC1,3.0,0.5,52.8*,1.6,4.9,-4.6
CCN(CC)C(=O)CSc1nc2ccc(NC(=O)CSc3nccn3C)cc2s1,14.0,-14.2,55.6*,1.1,3.8,nt
O=C(NCC1CC1)c1ccc(Nc2nc3ccc(Br)cc3[nH]2)cc1,0.0,35.2,52.1*,-0.5,12.9,nt
COc1ccccc1Oc1c(C)oc2c(CN3CCOCC3)c(O)ccc2c1=O,nt,-4.7,-7.0,2.8,-14.9,-18.1
CN(CCO)CCOCCOc1cccc2ccccc12,-3.0,6.0,17.6,30.1,20.3,5.1
O=C(NCN1C(=O)C2C3C=CC(C3)C2C1=O)Nc1ccccn1 (centres undefined),1.0,-4.8,-23.5,-1.6,-3.7,nt
COc1cccc(C2Oc3ccccc3C3CC(c4cccs4)=NN32)c1 (centres undefined),nt,-6.1,-10.6,2.2,-22.9,11.8
COc1ccccc1/C=C1/SC(=O)N(CCC(=O)Nc2ccc(S(=O)(=O)Nc3nccs3)cc2)C1=O,-4.0,-1.8,77.9*,4.9,-134.9,27.0
CCOC(=O)C1=C(C)OC(N)=C(C#N)C1c1cc(F)ccc1F (centres undefined),-2.0,-12.2,4.5,-1.3,6.2,-8.7
c1ccc(-c2nc(NCc3cccnc3)c3oc4ccccc4c3n2)cc1,-1.0,81.5*,36.1,1.8,63.3*,-14.1
COc1ccc(CCNC(=O)COc2ccc(S(=O)(=O)N3CCOCC3)cc2)cc1OC,-1.0,6.6,4.3,5.4,0.0,nt
COc1ccc2nc(/C(C#N)=C\c3ccc(Oc4ccc([N+](=O)[O-])cn4)cc3)[nH]c2c1,2.0,33.1,72.5*,12.7,57.9*,8.4
O=C(Nc1ccc(Cl)c(Cl)c1)Nc1ccc(Br)cc1F,-6.0,-1.2,2.7,-0.2,-20.8,nt
CCOC(=O)NC(=O)CSc1nc(-c2ccc(C)c(C)c2)cn1-c1ccccc1,-1.0,-16.5,21.6,4.0,-38.5,nt
Cc1cc(NCCN2CCOCC2)n2c(nc3ccccc32)c1C#N,0.0,-10.7,25.2,25.3,-15.8,nt
CC(=O)Nn1c(C)nnc1-n1nc(C)cc1C,0.0,3.5,-1.5,-1.7,-2.7,nt
COc1cc(/C=C(\C#N)c2nc3c(s2)CCCC3)ccc1O,0.0,36.7,51.0*,-2.1,29.5,nt
COc1ccc(OC)c(S(=O)(=O)Nc2ccc(O)c3ccccc23)c1,0.0,5.8,50.5*,4.5,-19.6,nt
Cc1ccc2c(c1C)NC(C(=O)O)C1CC=CC21 (centres undefined),1.0,38.3,99.0*,nt,96.4*,nt
SMILES,Mcl-1 Bim block,14-3-3 Bad inh,Mcl1-Noxa inh,Hck-Nef inh,Mcl1 Bid PPI,Pf gametocyte
COC(=O)c1cccc(NC(=O)CCNC(=O)c2ccc([N+](=O)[O-])cc2)c1,-4.0,-2.2,23.5,3.9,-0.2,4.3
COc1cc2c(cc1OC)CN(Cc1cccs1)CC2,-1.0,73.8*,25.9,-4.0,39.9,-16.0
CN(C)c1ccc(/C=C2\SC(=O)N(CCc3nnc(N)s3)C2=O)cc1,nt,23.5,67.2*,35.1,-108.8,-8.9
COc1ccc(-c2cc(C(F)(F)F)c(C#N)c(SCC(=O)O)n2)cc1,-3.0,-14.9,6.3,26.8,14.6,6.5
COC(=O)[C@@H]1CCCN1Cc1nc(Cc2ccc(OC)c(OC)c2)no1,6.0,-2.9,8.0,11.9,-33.2,19.6
NC(=O)c1ccc(Nc2nnc(-c3ccc(O)cc3)c3ccccc23)cc1,-4.0,25.4,51.8*,25.7,13.2,-3.8
CCc1cc2c(NCc3ccco3)ncnc2s1,0.0,87.2*,31.4,-0.8,15.6,nt
CCCCN(C)C(=O)c1nc2ccccn2c1CNCCCn1ncc2ccccc21,nt,-3.6,18.9,12.4,-20.1,4.5
CC(=O)Nc1ccc(S(=O)(=O)NC2(C(F)(F)F)C(=O)Nc3c2c(=O)[nH]c(=O)n3Cc2cccnc2)cc1 (centres undefined),-2.0,0.8,56.4*,3.2,-78.5,-9.3
CC1C/C(=C/c2ccco2)C(=O)/C(=C/c2ccco2)C1 (centres undefined),16.0,-4.0,52.8*,66.6*,-12.8,nt
COc1ccc(/C=C2\SC(=O)NC2=S)cc1OC,23.0,5.4,64.3*,1.5,-62.5,3.0
COc1ccccc1/C=N/NC(=O)CC(=O)NC1CCCCC1,-4.0,-0.1,20.0,4.9,-19.9,11.2
CS(=O)(=O)c1ccc(C(=O)NCCN2C(=O)S/C(=C\c3cccnc3)C2=O)cc1[N+](=O)[O-],0.0,31.9,80.7*,24.5,23.9,-0.1
CC(C)c1nc2sc3c(=O)[nH]cnc3c2c2c1CCCC2,nt,0.1,-18.4,-0.2,-31.4,-13.1
COC(=O)/C(=C/c1cn(C)c2ccccc12)[N+](=O)[O-],-2.0,12.4,22.3,3.0,-10.4,nt
Cc1ccc(C(=O)N2CC(=O)Nc3ccc(F)cc3C2c2ccc(F)cc2)cc1[N+](=O)[O-] (centres undefined),-4.0,11.3,9.0,-1.2,52.7*,nt
C/C(=N\NC(=O)CCc1ccc(S(=O)(=O)N2CCOCC2)cc1)c1ccccc1Cl,0.0,-9.6,17.6,16.2,-13.3,4.3
CN1CCN(CCCNC(=O)c2ccc(/C=C3\Sc4ccccc4N(Cc4ccc(F)cc4)C3=O)cc2)CC1,0.0,73.5*,13.0,-21.3,-28.9,5.2
COC(=O)c1cc(=O)n(Cc2ccc(F)cc2)c(=Nc2ccccc2)s1,nt,1.1,52.1*,22.9,-21.4,-6.7
CCCN1C(=O)/C(=C/c2nc3ccccc3c(=O)[nH]2)c2ccccc21,-5.0,6.4,44.4,4.0,41.6,-23.7
Cc1c(Cc2ccccc2)c(=O)oc2c(CN(C)C)c(O)c(Cl)cc12,-6.0,21.3,3.0,116.0*,6.5,11.6
CCN(CC)Cc1c(O)c(Cl)cc2c(C)c(C)c(=O)oc12,-2.0,-15.2,4.4,77.3*,7.2,8.0
